The text below walks through data of PubChem BioAssay (Tox21).

Experiment [1] in a line: qHTS assay to identify small molecule that activate the aryl hydrocarbon receptor (AhR) signaling pathway - cell viability counter screen (AID 743086).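 Also: HepG2 liver cells carrying the AhR DRE luciferase reporter; series mostly up to about 70 µM; nearly all actives have a fitted effect of over 45% in size.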 In short, it runs like this:
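Cytotoxicity counter screen: CellTiter-Fluor signal (30 min, 37 C) in 4000 HepG2 cells/well carrying the DRE-luciferase reporter, following 24 h compound exposure at 37 C.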

Experiment [2] concerns the target Peroxisome proliferator-activated receptor gamma (Homo sapiens) (UniProt P37231). Briefly: qHTS assay to identify small molecule agonists of the peroxisome proliferator-activated receptor gamma (PPARg) signaling pathway (AID 743094; active = well fitted activation curve with a large enough effect in the signal ratio in the repeat runs, not every such curve was filed as active; the % refers to the signal ratio). In a few lines:
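Agonism was assessed in a beta-lactamase reporter system, HEK293H cells with a stably integrated UAS-bla construct under PPARg control; the 17 h treatment at 37C preceded a 1 h room-temperature FRET substrate read.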

Experiment [3] shares this target. Briefly: qHTS assay to identify small molecule antagonists of the peroxisome proliferator-activated receptor gamma (PPARg) signaling pathway (AID 743191; calls by dose curve; also: series mostly up to about 63 µM; nearly all actives have a fitted effect of over 30% in size). In short, it runs like this:
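Beta-lactamase reporter under UAS control in HEK293H PPARg-bla cells; compound treatment 17 h at 37C. Read-out: fluorescence intensity after 1 h room-temperature incubation with LiveBLAzer B/G FRET substrate.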

The nature of experiment [4]: qHTS assay to identify small molecule antagonists of the peroxisome proliferator-activated receptor gamma (PPARg) signaling pathway - cell viability counter screen (AID 743194). Also: nearly all actives have a fitted effect of over 55% in size. In short, it runs like this:
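Viability was measured as CellTiter-Glo luminescence in GeneBLAzer PPARg UAS-bla HEK293H cells. These cells had been exposed 17 h at 37 C to compounds together with rosiglitazone at 50 nM final, with the beta-lactamase readout taken in the same wells.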

Experiment [5] in a line: qHTS assay for small molecule agonists of the antioxidant response element (ARE) signaling pathway - cell viability counter screen (AID 743203; calls by dose curve; also: nearly all actives have a fitted effect of over 55% in size). In a few lines:
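ATP content via CellTiter-Glo luminescence served as the viability measure. Cells: ARE-bla HepG2, 2,000 per well. Exposure: 16 hrs, 37C/5% CO2.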

A short description of experiment [6]: qHTS assay for small molecule activators of the heat shock response signaling pathway - cell viability counter screen (AID 743209). Also: nearly all actives have a fitted effect of over 50% in size. In a few lines:
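Compounds dissolved in DMSO were added to overnight-plated HSE-bla HeLa cells and left 5 h at 37 C. Cell viability was quantified by luminescence using CellTiter-Glo.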

The nature of experiment [7]: qHTS assay for small molecule activators of the heat shock response signaling pathway (AID 743210; active = well fitted activation curve with a large enough effect in the signal ratio in the repeat runs, with a control signal flat, not every such curve was filed as active; the % refers to the signal ratio;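 also: HeLa cells with beta-lactamase reporter driven by heat shock elements; series mostly up to about 63 µM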). In a few lines: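 Fluorescence from a cleaved B/G FRET substrate (2.5 h, room temp) reports HSE-driven beta-lactamase in HeLa cells treated 5 h at 37 C with DMSO-dissolved compounds.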
The target in experiment [8] is Peroxisome proliferator-activated receptor delta (Homo sapiens) (UniProt Q03181). Briefly: qHTS assay to identify small molecule agonists of the peroxisome proliferator-activated receptor delta (PPARd) signaling pathway (AID 743212; calls by dose curve). In a few lines:
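Steps: seed PPARd-bla HEK293H cells; incubate 5 h, 37 C, 5% CO2; add compounds in DMSO; incubate, 37 C; add LiveBLAzer B/G FRET substrate; hold 2 h at room temperature; measure fluorescence.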

The nature of experiment [9]: qHTS assay to identify small molecule antagonists of the peroxisome proliferator-activated receptor delta (PPARd) signaling pathway - cell viability counter screen (AID 743213). Also: nearly all actives have a fitted effect of over 50% in size. In short, it runs like this:
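Agonist-stimulated (L165041, 300 nM final) HEK293H PPARd UAS-bla cells are exposed to compounds for 17 h at 37 C, and ATP-based luminescence (CellTiter-Glo) from the same wells reports cytotoxicity.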

For experiment [10], the target named is Peroxisome proliferator-activated receptor delta (Homo sapiens) (UniProt Q03181). Put plainly: qHTS assay to identify small molecule antagonists of the peroxisome proliferator-activated receptor delta (PPARd) signaling pathway (AID 743215; active = well fitted inhibition curve with a large enough effect in the signal ratio in the repeat runs, not every such curve was filed as active; the % refers to the signal ratio; also: series mostly up to about 62 µM). In a few lines: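 Here, a reporter line (HEK293H, beta-lactamase under a UAS) measures PPARd signaling. Compounds are tested against agonist L165041 at 300 nM final concentration over 17 h at 37 C, with fluorescence read after substrate.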

Experiment [11] in a line: qHTS assay to identify small molecule agonists of the farnesoid-X-receptor (FXR) signaling pathway - cell viability counter screen (AID 743218). Also: nearly all actives have a fitted effect of over 45% in size. In a few lines: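 Quantitative HTS counter screen measuring ATP-based viability via CellTiter-Glo luminescence in HEK 293T cells carrying a UAS-driven beta-lactamase reporter, after 16 h compound exposure at 37 C.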
For experiment [12], the target named is Bile acid receptor (Homo sapiens) (UniProt Q96RI1). Put plainly: qHTS assay to identify small molecule agonists of the farnesoid-X-receptor (FXR) signaling pathway (AID 743220; active = well fitted activation curve with a large enough effect in the signal ratio in the repeat runs, not every such curve was filed as active; the % refers to the signal ratio). In a few lines:
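FXR-UAS-bla HEK 293T cells carrying a UAS-driven beta-lactamase reporter were plated for 5 h at 37C/5% CO2, then exposed to DMSO-dissolved Tox21 10K compounds for 16 h at 37C. A LiveBLAzer B/G FRET substrate was loaded for 2 h at room temperature before fluorescence reading.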

Experiment [13] has as its target Vitamin D3 receptor (Homo sapiens) (UniProt P11473). Put plainly: qHTS assay to identify small molecule agonists of the vitamin D receptor (VDR) signaling pathway (AID 743222; calls by dose curve). In a few lines:
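Tox21 cell reporter format: VDR-bla line, 16 h compound exposure in 5% CO2 at 37C, then fluorescence intensity after 2 h with LiveBLAzer B/G FRET substrate.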

The target is the same in experiment [14]. Put plainly: qHTS assay to identify small molecule antagonists of the vitamin D receptor (VDR) signaling pathway (AID 743223; active = well fitted inhibition curve with a large enough effect in the signal ratio in the repeat runs, not every such curve was filed as active; the % refers to the signal ratio). In a few lines: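 Antagonist mode uses 1alpha,25-dihydroxyvitamin D3 at 3 nM final as stimulus. VDR-bla cells receive compounds in DMSO, incubate 16 h at 37C, then a beta-lactamase FRET substrate for 2 h at room temperature before fluorescence measurement.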

Experiment [15] in a line: qHTS assay to identify small molecule agonists of the peroxisome proliferator-activated receptor delta (PPARd) signaling pathway - cell viability counter screen (AID 743211). Also: nearly all actives have a fitted effect of over 55% in size. In short, it runs like this: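 HEK293H PPARd-bla, 3000 cells/well; 5 h preincubation 37C/5% CO2; cpd in DMSO, 17 h 37C; B/G FRET substrate 2 h RT; CellTiter-Glo 30 min RT, luminescence.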
A short description of experiment [16]: qHTS assay to identify small molecule antagonists of the farnesoid-X-receptor (FXR) signaling pathway - cell viability counter screen (AID 743221; active = well fitted cell-killing curve with a large enough effect in the repeat runs, not every such curve was filed as active; also: nearly all actives have a fitted effect of over 50% in size). In a few lines: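 Luminescence from CellTiter-Glo measures cytotoxicity in GeneBLAzer FXR-UAS-bla HEK 293T cells. Cells were exposed to compounds with 50 uM chenodeoxycholic acid (final) for 16 h at 37 C, in wells also used for the reporter readout.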

Experiment [17] addresses Aryl hydrocarbon receptor (Homo sapiens) (UniProt P35869). Briefly: qHTS assay to identify small molecule that activate the aryl hydrocarbon receptor (AhR) signaling pathway (AID 743085). Also: potency is read from the fitted curve at half-maximal effect; nearly all actives have a fitted effect of over 15% in size. In a few lines: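 Cell line HG2L7.5c1 (human hepatoma, 20× DRE-luc). Plated, 5 h 37C, compound/DMSO added, 24 h 37C. CellTiter-Fluor 30 min 37C → fluorescence; then ONE-Glo 30 min RT → luminescence.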

Experiment [18] is described as follows: qHTS assay for small molecule agonists of the antioxidant response element (ARE) signaling pathway (AID 743202; active = well fitted activation curve with a large enough effect in the signal ratio in the repeat runs, not every such curve was filed as active; the % refers to the signal ratio). In a few lines: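 Beta-lactamase reporter activity, read as fluorescence intensity, reflects ARE/Nrf2 pathway induction in HepG2 cells after 16 h compound exposure at 37 C; substrate loading was 2 h at room temperature.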
The target of experiment [19] is Bile acid receptor (Homo sapiens) (UniProt Q96RI1). Briefly: qHTS assay to identify small molecule antagonists of the farnesoid-X-receptor (FXR) signaling pathway (AID 743217; active = well fitted inhibition curve with a large enough effect in the signal ratio in the repeat runs, not every such curve was filed as active; the % refers to the signal ratio). In a few lines:
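Test compounds are pin-transferred onto FXR-bla HEK 293T cells, then chenodeoxycholic acid is added at 50 uM final. After 16 h at 37 °C, LiveBLAzer B/G substrate is applied for 2 h at room temperature and fluorescence read.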

Experiment [20] is described as follows: qHTS assay to identify aromatase inhibitors - cell viability counter screen (AID 743084).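 Also: cells stimulated with testosterone during compound exposure; nearly all actives have a fitted effect of over 55% in size.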

Structures are written as SMILES. Results filed as inconclusive are left out. Active and inactive are the calls of the source. Unless noted, calls follow the shape of the dose curve; as a rule, active = well fitted curve in the direction sought with a large enough effect in the repeat runs; inconclusive = weak or mixed curves; inactive = no such curve, though single readings can be large; an effect the other way counts as inactive or inconclusive.

Sequence of Vitamin D3 receptor (Homo sapiens) (P11473 whole entry, looked up): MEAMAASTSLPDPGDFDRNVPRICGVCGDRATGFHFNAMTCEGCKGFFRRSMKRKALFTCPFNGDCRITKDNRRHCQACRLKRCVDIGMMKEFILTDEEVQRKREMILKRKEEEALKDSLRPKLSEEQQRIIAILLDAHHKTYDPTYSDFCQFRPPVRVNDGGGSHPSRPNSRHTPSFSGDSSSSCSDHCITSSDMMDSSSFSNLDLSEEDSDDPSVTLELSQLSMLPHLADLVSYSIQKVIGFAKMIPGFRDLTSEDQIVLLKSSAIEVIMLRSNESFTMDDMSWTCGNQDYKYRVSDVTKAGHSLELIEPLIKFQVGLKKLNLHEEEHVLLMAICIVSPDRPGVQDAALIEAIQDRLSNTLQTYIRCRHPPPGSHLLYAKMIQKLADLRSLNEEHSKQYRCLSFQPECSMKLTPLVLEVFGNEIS
Sequence of Peroxisome proliferator-activated receptor delta (Homo sapiens) (Q03181 whole entry, looked up): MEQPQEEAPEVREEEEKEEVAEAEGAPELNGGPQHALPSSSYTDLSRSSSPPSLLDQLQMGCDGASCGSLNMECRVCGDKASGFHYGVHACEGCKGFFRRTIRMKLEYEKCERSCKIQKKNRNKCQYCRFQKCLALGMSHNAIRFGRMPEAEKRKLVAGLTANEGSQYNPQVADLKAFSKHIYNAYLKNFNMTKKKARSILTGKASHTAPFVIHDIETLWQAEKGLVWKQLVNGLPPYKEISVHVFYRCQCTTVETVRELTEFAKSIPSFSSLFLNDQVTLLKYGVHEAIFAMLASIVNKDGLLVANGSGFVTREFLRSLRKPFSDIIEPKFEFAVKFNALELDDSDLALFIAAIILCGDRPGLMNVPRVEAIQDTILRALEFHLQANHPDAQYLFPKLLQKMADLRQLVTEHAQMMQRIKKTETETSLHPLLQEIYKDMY
Sequence of Bile acid receptor (Homo sapiens) (Q96RI1 whole entry, looked up): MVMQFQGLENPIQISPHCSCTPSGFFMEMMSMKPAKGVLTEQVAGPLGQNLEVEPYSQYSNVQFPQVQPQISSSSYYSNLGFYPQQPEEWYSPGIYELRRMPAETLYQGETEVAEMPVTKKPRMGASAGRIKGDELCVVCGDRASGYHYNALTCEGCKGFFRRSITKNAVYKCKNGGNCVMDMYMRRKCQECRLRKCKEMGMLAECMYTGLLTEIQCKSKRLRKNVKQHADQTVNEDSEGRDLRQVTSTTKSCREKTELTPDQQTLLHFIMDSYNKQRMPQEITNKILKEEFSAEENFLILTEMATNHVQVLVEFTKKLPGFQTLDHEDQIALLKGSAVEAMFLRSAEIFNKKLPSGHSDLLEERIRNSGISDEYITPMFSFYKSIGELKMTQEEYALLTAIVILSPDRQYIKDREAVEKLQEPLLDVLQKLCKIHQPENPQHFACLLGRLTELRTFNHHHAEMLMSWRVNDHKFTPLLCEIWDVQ
Sequence of Peroxisome proliferator-activated receptor gamma (Homo sapiens) (P37231 whole entry, looked up): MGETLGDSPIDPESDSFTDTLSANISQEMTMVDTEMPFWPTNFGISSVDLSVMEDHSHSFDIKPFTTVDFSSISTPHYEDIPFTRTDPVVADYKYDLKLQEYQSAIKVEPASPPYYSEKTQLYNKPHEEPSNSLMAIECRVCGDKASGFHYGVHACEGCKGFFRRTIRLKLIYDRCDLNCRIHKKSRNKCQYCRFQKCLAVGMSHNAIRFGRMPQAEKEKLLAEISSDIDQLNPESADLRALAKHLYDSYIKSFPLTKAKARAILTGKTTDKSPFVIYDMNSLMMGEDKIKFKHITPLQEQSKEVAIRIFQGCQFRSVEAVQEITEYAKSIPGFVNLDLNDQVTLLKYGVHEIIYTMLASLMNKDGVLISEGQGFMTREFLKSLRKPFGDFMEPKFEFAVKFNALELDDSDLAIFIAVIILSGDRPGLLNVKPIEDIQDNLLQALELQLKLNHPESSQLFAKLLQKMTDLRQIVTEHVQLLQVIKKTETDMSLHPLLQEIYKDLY
Sequence of Aryl hydrocarbon receptor (Homo sapiens) (P35869 whole entry, looked up): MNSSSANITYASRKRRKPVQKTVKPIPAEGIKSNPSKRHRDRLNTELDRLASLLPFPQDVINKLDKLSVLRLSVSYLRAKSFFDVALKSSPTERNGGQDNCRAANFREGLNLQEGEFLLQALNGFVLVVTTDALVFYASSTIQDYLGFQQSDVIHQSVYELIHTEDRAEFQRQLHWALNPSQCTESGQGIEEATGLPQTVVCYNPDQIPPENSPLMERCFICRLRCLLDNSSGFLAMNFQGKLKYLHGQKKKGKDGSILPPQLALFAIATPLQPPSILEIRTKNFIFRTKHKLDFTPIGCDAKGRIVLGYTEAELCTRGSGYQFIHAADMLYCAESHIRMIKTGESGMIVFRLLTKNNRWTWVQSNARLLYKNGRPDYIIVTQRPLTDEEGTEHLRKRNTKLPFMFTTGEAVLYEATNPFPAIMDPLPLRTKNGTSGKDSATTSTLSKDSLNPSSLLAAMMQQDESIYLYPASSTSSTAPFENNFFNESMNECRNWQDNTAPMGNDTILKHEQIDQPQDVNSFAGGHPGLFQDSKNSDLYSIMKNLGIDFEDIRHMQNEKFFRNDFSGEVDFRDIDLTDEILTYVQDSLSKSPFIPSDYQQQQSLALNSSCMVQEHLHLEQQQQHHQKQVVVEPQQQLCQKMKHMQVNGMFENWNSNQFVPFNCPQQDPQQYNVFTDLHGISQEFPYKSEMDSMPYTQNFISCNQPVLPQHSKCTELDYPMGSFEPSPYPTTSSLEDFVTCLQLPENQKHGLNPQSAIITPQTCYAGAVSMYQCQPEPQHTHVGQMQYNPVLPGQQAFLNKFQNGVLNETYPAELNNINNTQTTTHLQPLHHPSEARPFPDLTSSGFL

For the molecule `CC(=O)Nc1cccc(N)c1`, the Potency result in experiment [1], in [2], in experiment [3], in experiment [4], in experiment [5] and in [8] was “inactive” throughout. Moreover, the Potency result in experiment [9] and in [11] was “inactive” throughout. Moreover, the call in experiment [6], in [7], in [10], in experiment [12], in experiment [13] and in experiment [14] was inactive.
With `O=C(Cl)c1cc(Cl)cc(Cl)c1`, the Potency entry in experiment [2], in experiment [4], in [5], in experiment [15], in experiment [9] and in experiment [11] was “inactive” in each case. Also, the Potency entry in experiment [16] was “inactive”. Further, the outcome in experiment [6], in [7], in experiment [13] and in [14] was inactive.
Take `O=C1c2ccccc2C(=O)c2c1ccc(O)c2O`: the Potency in experiment [17] was 29.8 µM (active). For the same molecule, the Potency entry in [1], in [2], in [4], in experiment [5], in [15] and in [9] was “inactive” throughout. Moreover, the Potency result in experiment [11] and in [16] was “inactive” throughout. The molecule was called inactive in experiment [6] and in [10].
As for `CC[C@H](NC(C)C)[C@H](O)c1ccc(O)c2[nH]c(=O)ccc12`, the Potency result in experiment [1], in experiment [3], in experiment [18], in experiment [5], in experiment [15] and in [9] was “inactive” in each case. Also, the Potency entry in [11] and in experiment [16] was “inactive” in each case. Besides, the molecule was called inactive in experiment [6], in [7], in [10] and in experiment [14].
Consider `CC(C)(O)C(=O)O`, for which the Potency result in experiment [1], in [4], in [18], in [5], in experiment [15] and in [8] was “inactive” in each case. Also, the Potency result in experiment [9], in [11] and in experiment [16] was “inactive” in each case. The outcome in experiment [6], in experiment [7], in experiment [10], in experiment [13] and in [14] was inactive.
With `O=C(Nc1ccccc1)c1cc([N+](=O)[O-])ccc1Cl`, in experiment [17], the Potency is 54.5 µM (active). Moreover, the Potency entry in experiment [2], in experiment [4], in experiment [5], in experiment [15], in experiment [8] and in [9] was “inactive” each time. Besides, the Potency result in experiment [11] and in [16] was “inactive” each time. Moreover, the result in [6] and in [12] was inactive.
`[O-][n+]1ccc(Cl)cc1`: the Potency result in [1], in experiment [5], in experiment [15], in experiment [8], in experiment [9] and in experiment [11] was “inactive” in each case. For the same molecule, the Potency result in [16] was “inactive”. Besides, the molecule was classed as inactive in experiment [6], in [7], in experiment [10], in experiment [19], in [12] and in experiment [13]. The outcome in experiment [14] was inactive.
`COc1cccc([C@H](O)C2CCN(CCc3ccc(F)cc3)CC2)c1OC`: the Potency entry in [20], in experiment [3], in experiment [15], in experiment [11] and in experiment [16] was “inactive” each time. For the same molecule, the outcome in experiment [6], in experiment [7], in [10], in [19] and in [12] was inactive.
`CCC(C(=O)O)c1ccc(N2Cc3ccccc3C2=O)cc1` (stereo not given): the Potency entry in experiment [3], in experiment [4], in [5], in experiment [15], in experiment [8] and in experiment [9] was “inactive” each time. Further, the Potency result in experiment [11] and in experiment [16] was “inactive” in each case. In addition, the molecule was classed as inactive in [6], in experiment [7], in experiment [10], in experiment [13] and in experiment [14].
